# PubChem BioAssay (Tox21)
# Inconclusive results are not listed. Calls of active or inactive are those of the source. Calls come from the whole dose curve; as a rule, active = well fitted cell-killing curve with a large enough effect in the repeat runs; inconclusive = weak or mixed curves; inactive = flat fitted curve, though single readings scatter.
# Test: qHTS assay to identify small molecule antagonists of the estrogen receptor beta (ER-beta) signaling pathway - cell viability counter screen (AID 1259382); note: nearly all actives have a fitted effect of over 55% in size
# Details: ER-beta-UAS-bla HEK293T viability, CellTiter-Glo luminescence, 16 h; series mostly up to 92.4 µM; activity change, negative = cytotoxicity: at the top concentration
# Excerpt: U.S. Tox21 Program National Center for Advancing Translational Sciences [NCATS] NIH Chemical Genomics Center [NCGC] U.S. Environmental Protection Agency [EPA] National Institutes of Environmental Health Sciences [NIEHS] National Toxicology Program [NTP] U.S. Food and Drug Administration [FDA] Tox21 Assay Overview: Estrogen receptor (ER), a nuclear hormone receptor, plays an important role in development, metabolic homeostasis and reproduction. Two subtypes of ER, ER-alpha and ER-beta, have similar expression patterns with some uniqueness in both types. Endocrine disrupting chemicals (EDCs) and their interactions with steroid hormone receptors like ER causes disruption of normal endocrine function. To identify the compounds that inhibit ER signaling, an ER-beta-UAS-bla GripTite cell line (Life Technologies, Madison, WI, USA) containing a beta-lactamase reporter gene under the control of an UAS response element was used to screen Tox21 10K compound library. The cytotoxicity of the Tox21 compound library against the ER-beta-bla cell line was tested in parallel by measuring the cell viability using CellTiter-Glo assay in the same wells.
# Tox21 Assay Protocol Summary: ER-beta-UAS-bla HEK293T cells were dispensed at 2,000 cells/4 uL of assay medium containing 2% charcoal stripped FBS per well into black wall/clear-bottom 1536-well plates using a Multidrop Combi (ThermoFisher Scientific, Waltham, MA) dispenser. After the assay plates were incubated at a 37C and 5% CO2 for 6 hr, 23 nL of compounds dissolved in DMSO, positive controls or DMSO only was transferred to the assay plate by a Pintool station (Kalypsys, San Diego, CA), followed by addition of 1 uL (1nM as final concentration) of 17-beta-estradiol (E2) in assay medium using a Flying Reagent Dispenser (FRD, Aurora Discovery, San Diego, CA). The plates were incubated at 37C and 5% CO2 for 16 hr. Then 1 uL of LiveBLAzer B/G FRET substrate was added using a Flying Reagent Dispenser, the plates were incubated at room temperature for 2 hours, and fluorescence intensity was measured by an Envision plate reader (PerkinElmer, Shelton, CT). For cell viability readout that measures cytotoxicity, 4 uL/well of CellTiter-Glo reagent was added into the assay plates using a FRD. After 30 min incubation at room temperature, the luminescence intensity in the plates was measured using a ViewLux (PerkinElmer) plate reader.
# % is set by controls: 0 for no effect and ±100 for the full control effect.
row,Structure (SMILES),"activity change, negative = cytotoxicity"
1,CC(=O)c1ccc(C)cc1,6.75% (inactive)
2,OC[C@H]1O[C@@H]2O[C@H]3[C@H](O)[C@@H](O)[C@@H](O[C@H]4[C@H](O)[C@@H](O)[C@@H](O[C@H]5[C@H](O)[C@@H](O)[C@@H](O[C@H]6[C@H](O)[C@@H](O)[C@@H](O[C@H]7[C@H](O)[C@@H](O)[C@@H](O[C@H]8[C@H](O)[C@@H](O)[C@@H](O[C@H]9[C@H](O)[C@@H](O)[C@@H](O[C@H]1[C@H](O)[C@H]2O)O[C@@H]9CO)O[C@@H]8CO)O[C@@H]7CO)O[C@@H]6CO)O[C@@H]5CO)O[C@@H]4CO)O[C@@H]3CO,1.3% [at 42.5 µM] (inactive)
3,O=C(O)c1ccc[n+]([O-])c1,2.41% [at 42.5 µM] (inactive)
4,NC(N)=NS(=O)(=O)c1ccc(N)cc1,5.93% [at 42.5 µM] (inactive)
5,COc1nc(C)nc(N)n1,0.542% (inactive)
6,COc1cc(C)cc(O)c1,0.561% (inactive)
7,Nc1ccc2cc(S(=O)(=O)O)ccc2c1,0.315% (inactive)
8,c1cc(CN2CCCCC2)cc(OCCCNc2nc3ccccc3s2)c1,-12.7% [at 42.5 µM] (inactive)
9,CCCCCC[C@@H](CCC)C(=O)O,-20.5% [at 42.5 µM] (inactive)
10,CCCOCC(C)OCC(C)O (stereo not given),6.12% (inactive)
11,CCCCCN(CCCCC)C(=O)C(CCC(=O)O)NC(=O)c1ccc(Cl)c(Cl)c1 (stereo not given),-16.6% [at 42.5 µM] (inactive)
12,CCCCCCC(=O)OCC,10.3% (inactive)
13,CCN(CC)C(=O)c1ccc(O)c(OC)c1,-2.11% [at 42.5 µM] (inactive)
14,NC(CS)C(=O)O (stereo not given),6.09% [at 42.5 µM] (inactive)
15,CCOC(=O)[C@H](CCc1ccccc1)N[C@@H](C)C(=O)N1CCC[C@H]1C(=O)O,-0.131% [at 42.5 µM] (inactive)
16,C=C(C)C(=O)NCCC[N+](C)(C)C,1.8% (inactive)
17,CC/C=C\C#N,0.179% (inactive)
18,C=CC(=O)OCCCCCC,12.7% (inactive)
19,CCCCCCC(CCCCCCCCCCC(=O)OCC(COC(C)=O)OC(C)=O)OC(C)=O (stereo not given),-8.59% [at 42.5 µM] (inactive)
20,CCC(C(=O)NC(N)=O)c1ccccc1 (stereo not given),-4.75% (inactive)

row,Structure (SMILES),"activity change, negative = cytotoxicity"
1,CO[Si](OC)(OC)OC,8.93% (inactive)
2,C[C@H]1O[C@@H](n2cc(F)c(=O)[nH]c2=O)[C@H](O)[C@@H]1O,0.29% [at 42.5 µM] (inactive)
3,OCC(O)[C@@H](O)[C@H](O)[C@H](O)CO[C@H]1O[C@H](CO)[C@@H](O)[C@H](O)[C@H]1O (stereo not given in full),5.68% (inactive)
4,CO[Si](CCCNCCC[Si](OC)(OC)OC)(OC)OC,-6.83% (inactive)
5,C=C(C)C(=O)NCCCN(C)C,16.3% (inactive)
6,Cc1nc(-c2ccc(OCC(C)C)c(C#N)c2)sc1C(=O)O,-15.9% [at 42.5 µM] (inactive)
7,CC1=CC(=O)CCC1,7.61% (inactive)
8,CC(C)CCCC(C)NCCC(C)C (stereo not given),2.38% [at 42.5 µM] (inactive)
9,OCC(CO)(CO)COCC(CO)(CO)CO,-1.48% (inactive)
10,COc1ccc(COC=O)cc1,7.11% (inactive)
11,CC(CCO)CCCC(C)(C)O (stereo not given),1.55% (inactive)
12,CN(C)N=Nc1ccccc1,7.65% (inactive)
13,O=C(CCOCCOCCOCCOCCC(=O)Nc1c(I)cc(I)c(C(=O)O)c1I)Nc1c(I)cc(I)c(C(=O)O)c1I,-2.08% [at 42.5 µM] (inactive)
14,C=C(C)[C@@H]1CCC2=CC(=O)C[C@@H](C)[C@]2(C)C1,-1.09% (inactive)
15,COc1cc(CCC(C)=O)ccc1O,3.45% (inactive)
16,O=C(O)CCNC(=O)c1ccc(N=Nc2ccc(O)c(C(=O)O)c2)cc1,5.65% [at 42.5 µM] (inactive)
17,Cc1c(C)n(CCN(C)C)c2ccc(C(=O)OCCN(C)C)cc12,-14.1% [at 42.5 µM] (inactive)
18,Nc1[nH]c(=O)ncc1F,6.86% [at 42.5 µM] (inactive)
19,CCCCOCC(C)OCC(C)O (stereo not given),-1.87% (inactive)
20,CC(C)(C)N(CCO)CCO,-1.2% (inactive)
